According to PubChem BioAssay (NCATS):
Results filed as inconclusive are left out. Active and inactive are the calls of the source. Calls come from the whole dose curve; as a rule, active = well fitted curve in the direction sought with a large enough effect; inconclusive = small, poorly fitted or top-dose-only effect, or another doubt; inactive = no such curve, though single readings can be large; an effect the other way counts as inactive or inconclusive.

Tests used:
[1] = qHTS of pediatric cancer cell lines to identify multiple opportunities for drug repurposing: Primary screen for Saos-2 cells (AID 1347097); conditions: Saos-2 viability, CellTiter-Glo ATP luminescence, 48 h; series mostly up to 46 µM; note: nearly all actives have a fitted effect of over 40% in size
Procedure, shortened: (§1)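 Cells plated at 500-1,000/well in growth medium, compounds added after 5 h. MIPE tested at 11 points (from 0.78 nM), NPC at 8 points (from 0.59 nM). CellTiter-Glo luminescence after 48 h; concentration-response curves from primary screen.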

[2] = qHTS of pediatric cancer cell lines to identify multiple opportunities for drug repurposing: Primary screen for NB1643 cells (AID 1347099); conditions: NB1643 neuroblastoma viability, CellTiter-Glo luminescence, 48 h; series mostly up to 46 µM; note: nearly all actives have a fitted effect of over 50% in size
Procedure, shortened: as §1

[3] = qHTS of pediatric cancer cell lines to identify multiple opportunities for drug repurposing: Primary screen for LAN-5 cells (AID 1347100); conditions: LAN-5 neuroblastoma viability, CellTiter-Glo luminescence, 48 h; series mostly up to 46 µM
Procedure, shortened: (§2)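 Viability after 48 h compound treatment at 37C, 500-1,000 cells/well, read as ATP luminescence with CellTiter-Glo. Primary screens used 11-point (MIPE, 0.78 nM-46 µM) or 8-point (NPC, 0.59 nM-46 µM) final concentrations; follow-up screens used 11-point dilutions.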

[4] = qHTS of pediatric cancer cell lines to identify multiple opportunities for drug repurposing: Primary screen for BT-12 cells (AID 1347101); conditions: BT-12 viability, CellTiter-Glo luminescence, 48 h; series mostly up to 57.3 µM; note: nearly all actives have a fitted effect of over 25% in size
Procedure, shortened: (§3)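 Cells (500-1,000/well) rested 5 h, then received compounds for 48 h; metabolically active cells were measured by CellTiter-Glo luminescence. Final concentrations spanned up to 46 µM (MIPE, 11-point) or 0.59 nM-46 µM (NPC, 8-point) in primary screens, 11-point in follow-ups.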

[5] = qHTS of pediatric cancer cell lines to identify multiple opportunities for drug repurposing: Primary screen for Rh18 cells (AID 1347102); conditions: Rh18 rhabdomyosarcoma viability, CellTiter-Glo luminescence, 48 h; series mostly up to 46 µM; note: nearly all actives have a fitted effect of over 65% in size
Procedure, shortened: as §2

[6] = qHTS of pediatric cancer cell lines to identify multiple opportunities for drug repurposing: Primary screen for OHS-50 cells (AID 1347103); conditions: OHS-50 osteosarcoma viability, CellTiter-Glo luminescence, 48 h; series mostly up to 57.3 µM; note: nearly all actives have a fitted effect of over 40% in size
Procedure, shortened: as §3

[7] = qHTS of pediatric cancer cell lines to identify multiple opportunities for drug repurposing: Primary screen for RD cells (AID 1347104); conditions: RD rhabdomyosarcoma viability, CellTiter-Glo luminescence, 48 h; series mostly up to 46 µM; note: nearly all actives have a fitted effect of over 55% in size
Procedure, shortened: as §1

[8] = qHTS of pediatric cancer cell lines to identify multiple opportunities for drug repurposing: Primary screen for MG 63 (6-TG R) cells (AID 1347105); conditions: MG 63 (6-TG R) viability, CellTiter-Glo, 48 h; series mostly up to 46 µM; note: nearly all actives have a fitted effect of over 50% in size
Procedure, shortened: as §1

[9] = qHTS of pediatric cancer cell lines to identify multiple opportunities for drug repurposing: Primary screen for SK-N-SH cells (AID 1347098); conditions: SK-N-SH viability, CellTiter-Glo luminescence, 48 h; series mostly up to 57 µM; note: nearly all actives have a fitted effect of over 65% in size
Procedure, shortened: as §3

Measured: Potency
Potency is the fitted concentration of half-maximal effect.

NCC(=O)Nc1ccc(-n2nc(C(F)(F)F)cc2-c2ccc3c(ccc4ccccc43)c2)cc1
active: [1] 26.4 µM | [2] 18.7 µM | [3] 23.5 µM | [4] 24.3 µM | [5] 26.4 µM | [6] 30.6 µM | [7] 16.6 µM

CC(C)c1cc(-c2n[nH]c(=O)n2-c2ccc3c(ccn3C)c2)c(O)cc1O
active: [1] 0.118 µM | [2] 0.0662 µM | [5] 0.0833 µM | [6] 0.153 µM | [7] 0.059 µM

CC(C)(O)CCc1ccc(OCc2cc(-c3cccc(OC(F)F)c3)c3ncccc3c2)cc1
active: [2] 18.7 µM
inactive: [1] | [4] | [5] | [7] | [8]

COc1cc2c(Oc3ccc(NC(=O)C4(C(=O)Nc5ccc(F)cc5)CC4)cc3F)ccnc2cc1OCCCN1CCOCC1
active: [1] 2.64 µM | [9] 2.41 µM | [3] 0.372 µM | [4] 19.3 µM | [5] 4.69 µM | [6] 0.385 µM | [7] 8.33 µM | [8] 4.69 µM

C[C@@H](Oc1cc(-c2cnn(C3CCNCC3)c2)cnc1N)c1c(Cl)ccc(F)c1Cl
active: [1] 9.35 µM | [9] 19.2 µM | [3] 1.05 µM | [4] 24.3 µM | [5] 16.6 µM | [6] 2.43 µM | [7] 16.6 µM | [8] 18.7 µM

CS(=O)(=O)c1ccc(-c2cnc(N)c(C(=O)Nc3ccccc3)n2)cc1
not listed: [3] | [4] | [6]
inactive: all other assays above

Cc1[nH]nc2ccc(-c3cncc(OC[C@@H](N)Cc4ccccc4)c3)cc12
active: [1] 2.96 µM | [2] 0.935 µM | [3] 0.372 µM | [4] 1.72 µM | [5] 3.32 µM | [7] 3.32 µM | [8] 2.96 µM

COc1cc(-c2nn(C3CCC(N4CCN(C(C)=O)CC4)CC3)c3ncnc(N)c23)ccc1NC(=O)c1cc2ccccc2n1C (configuration not stated)
active: [1] 0.526 µM | [9] 3.41 µM | [3] 0.332 µM | [6] 2.17 µM | [7] 0.662 µM

C=CCn1c(=O)c2cnc(Nc3ccc(N4CCN(C)CC4)cc3)nc2n1-c1cccc(C(C)(C)O)n1
active: [1] 1.05 µM | [9] 0.681 µM | [2] 0.187 µM | [4] 7.69 µM | [5] 7.43 µM | [6] 0.306 µM

Cc1cn(-c2cc(NC(=O)c3ccc(C)c(Nc4nccc(-c5cccnc5)n4)c3)cc(C(F)(F)F)c2)cn1
not listed: [3] | [6] | [7]
inactive: all other assays above

CC(C)(C)c1cnc(CSc2cnc(NC(=O)C3CCNCC3)s2)o1
active: [1] 0.743 µM | [9] 1.52 µM | [4] 0.432 µM | [6] 0.273 µM | [7] 0.264 µM

COC(=O)c1ccc2c(C(=Nc3ccc(N(C)C(=O)CN4CCN(C)CC4)cc3)c3ccccc3)c(O)[nH]c2c1
active: [1] 9.35 µM | [9] 6.07 µM | [3] 2.35 µM | [6] 5.44 µM

CS(=O)(=O)N1CCN(Cc2cc3nc(-c4cccc5[nH]ncc45)nc(N4CCOCC4)c3s2)CC1
active: [1] 0.0526 µM | [2] 0.833 µM | [3] 1.05 µM | [5] 1.32 µM | [6] 0.0769 µM | [7] 1.05 µM | [8] 0.0935 µM

CCN1CCN(CC(=O)Nc2ccc(-c3cccc4c(=O)cc(N5CCOCC5)oc34)c3sc4ccccc4c23)CC1
active: [1] 2.96 µM | [9] 6.07 µM | [3] 0.833 µM | [5] 1.18 µM | [6] 0.172 µM | [7] 0.743 µM

Cc1cc(Nc2ncnc3ccc(-c4ccc(CNCCS(C)(=O)=O)o4)cc23)ccc1Oc1ccn2ncnc2c1
active: [1] 2.09 µM | [9] 21.5 µM | [2] 16.6 µM | [4] 6.85 µM | [5] 20.9 µM | [6] 1.22 µM | [7] 16.6 µM | [8] 18.7 µM

Nc1ccc(S(=O)(=O)Nc2ncccn2)cc1
not listed: [9]
inactive: all other assays above

CC(O)C1C(=O)N2C(C(=O)O)=C(SC3CNC(C(=O)N(C)C)C3)C(C)C12 (configuration not stated)
not listed: [2] | [9]
inactive: all other assays above

C=C1C(=CC=C2CCCC3(C)[C@@H]([C@H](C)C=CC=CC(O)(CC)CC)CC[C@@H]23)C[C@@H](O)C[C@@H]1O (some centres not stated)
active: [2] 14.8 µM | [3] 14.8 µM | [6] 24.3 µM | [7] 26.4 µM
inactive: [5] | [8]

CC(C)c1noc(N2CCC(COc3ccc(-c4ccc(S(C)(=O)=O)cc4)nc3)CC2)n1
active: [6] 4.32 µM
inactive: [2] | [3] | [5] | [8]

CCN(CC)CCNC(=O)c1ccc2nc(-c3ccccc3)c(-c3ccc(CN4CCC(n5c(=O)[nH]c6ccccc65)CC4)cc3)nc2c1
active: [1] 6.62 µM | [3] 5.9 µM | [5] 2.35 µM | [6] 3.43 µM | [8] 7.43 µM

Cc1cccc(C=NNc2cc(N3CCOCC3)nc(OCCc3ccccn3)n2)c1
inactive: [8]
active: [9] 24.1 µM | [2] 16.6 µM | [6] 24.3 µM

CN[C@H]1CCc2cc(OC)c(OC)c(OC)c2-c2ccc(OC)c(=O)cc21
inactive: [8]
active: [1] 0.0037 µM | [3] 0.0023 µM | [4] 0.0039 µM | [6] 0.0015 µM

O=C(NC1CCNCC1)c1[nH]ncc1NC(=O)c1c(Cl)cccc1Cl
active: [1] 1.66 µM | [4] 1.93 µM | [6] 0.968 µM | [7] 0.332 µM | [8] 3.72 µM

CCOC(=O)C1=C(C)NC2=C(C(=O)CC(C)(C)C2)C1c1ccc(-c2ccccc2)cc1 (configuration not stated)
active: [1] 3.32 µM | [4] 24.3 µM | [5] 16.6 µM | [7] 16.6 µM | [8] 14.8 µM

C[C@@H]1CN(CC(=O)Nc2ccc3c(c2)Cc2cccc(-c4cc(=O)cc(N5CCOCC5)o4)c2S3)C[C@H](C)O1
active: [1] 10.5 µM | [3] 18.7 µM | [5] 18.7 µM

COc1ccc2c(c1)CC[C@@H](CN(C)CC(=O)O)[C@H]2c1ccccc1
active: [1] 2.09 µM | [3] 1.05 µM | [6] 4.32 µM | [8] 2.96 µM

CCCn1c(=O)c2[nH]c(-c3cnn(Cc4cccc(C(F)(F)F)c4)c3)nc2n(CC)c1=O
inactive: [9] | [2] | [3] | [5] | [7]

Cc1cc(C(=O)N2CCN(c3cccc(Cl)c3)CC2)n(-c2ccccc2)n1
active: [1] 0.118 µM | [3] 0.743 µM | [4] 6.85 µM | [6] 1.37 µM
inactive: [5]

Cc1c(NC(=O)OC[C@@H]2COCCN2)cn2ncnc(Nc3ccc4c(cnn4Cc4cccc(F)c4)c3)c12
active: [4] 24.3 µM | [8] 0.187 µM

Cc1cnc(-c2cnc(NCCNc3ccc(C#N)cn3)nc2-c2ccc(Cl)cc2Cl)[nH]1
inactive: [3] | [6]

COc1cc(C(=O)NS(=O)(=O)c2ccccc2C)ccc1Cc1cn(C)c2ccc(NC(=O)OC3CCCC3)cc12
active: [1] 20.9 µM | [5] 26.4 µM | [7] 37.2 µM | [8] 29.6 µM

Cn1c(CNc2ccc(C(=N)N)cc2)nc2cc(C(=O)N(CCC(=O)O)c3ccccn3)ccc21
not listed: [2] | [9]
inactive: all other assays above

CC(C)CC(=O)Nc1n[nH]c2c1CN(C(=O)C1CCN(C)CC1)C2(C)C
inactive: [5]
active: [1] 5.26 µM | [4] 2.43 µM | [6] 3.43 µM | [7] 2.35 µM

OCCCNc1cc(-c2ccnc(Nc3cccc(Cl)c3)n2)ccn1
active: [1] 0.148 µM | [6] 0.153 µM | [7] 0.235 µM

CNC(=O)CN1CCC(Oc2cc3c(Nc4cccc(Cl)c4F)ncnc3cc2OC)CC1
active: [1] 0.0187 µM | [3] 0.001 µM | [4] 0.0014 µM | [6] 0.001 µM | [7] 0.0026 µM

Cc1cn2c(-c3cn[nH]c3)cnc2c(Nc2ccc(C(=O)N3CCNCC3)cc2F)n1
active: [9] 24.1 µM | [2] 18.7 µM | [3] 16.6 µM | [5] 16.6 µM | [6] 13.7 µM

COc1cccc(Nc2c(C(N)=O)cnc3c(C)cc(S(=O)(=O)c4cccc(C(=O)N(C)C)c4)cc23)c1
active: [6] 10.6 µM
inactive: [1] | [5] | [7] | [8]

CCNC(=O)Nc1ccc2ncc(Nc3ccc(C)cc3)nc2n1
active: [1] 18.7 µM | [3] 0.935 µM

Nc1nc(NCCNc2ncc(-n3ccnc3)c(-c3ccc(Cl)cc3Cl)n2)ccc1[N+](=O)[O-]
active: [1] 26.4 µM | [2] 18.7 µM | [5] 14.8 µM | [6] 19.3 µM | [7] 14.8 µM | [8] 14.8 µM
